This is a sample that favours compounds with a hit; in the whole collection about 1.2% have one here.
GALR2 blocker: GALR2 antagonists in receptor-expressing cells, primary screen. Galanin receptor type 2 (Homo sapiens), O43603. antagonist mode. inhibition, % at 4 µM. actives 0.39% (n = 140,000);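 note: cells stimulated with galanin 1-16 at roughly its EC80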
Target sequence (O43603 whole entry, looked up): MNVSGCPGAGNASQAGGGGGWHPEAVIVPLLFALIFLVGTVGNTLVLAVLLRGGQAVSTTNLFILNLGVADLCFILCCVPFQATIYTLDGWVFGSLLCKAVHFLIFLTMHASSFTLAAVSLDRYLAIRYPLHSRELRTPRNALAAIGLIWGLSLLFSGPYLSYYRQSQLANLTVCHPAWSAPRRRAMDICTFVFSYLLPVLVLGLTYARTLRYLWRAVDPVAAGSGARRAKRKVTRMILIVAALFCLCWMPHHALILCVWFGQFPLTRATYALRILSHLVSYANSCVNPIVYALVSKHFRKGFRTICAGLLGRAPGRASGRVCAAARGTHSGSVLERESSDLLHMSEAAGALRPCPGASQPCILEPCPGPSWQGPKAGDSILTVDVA
GALR2 agonist: GALR2 receptor agonists, primary screen, cell-based. Galanin receptor type 2 (Homo sapiens), O43603. GALR2-expressing cells, agonist activation read-out. activation, % (concentration not given with the values). AID 803, 2007. actives 0.48% (n = 140,000); in the data active = activation above about 5%, passing the limit was not always enough
S1P2 ag: S1P2 receptor agonists, primary screen, cell-based. Sphingosine 1-phosphate receptor 2 (Homo sapiens), O95136. S1P2-expressing cell line, agonist reporter read-out. activation, % at 4.5 µM. actives 0.46% (n = 97,000). AID 729, 2007; in the data active = activation above about 16%
Target sequence (O95136 whole entry, looked up): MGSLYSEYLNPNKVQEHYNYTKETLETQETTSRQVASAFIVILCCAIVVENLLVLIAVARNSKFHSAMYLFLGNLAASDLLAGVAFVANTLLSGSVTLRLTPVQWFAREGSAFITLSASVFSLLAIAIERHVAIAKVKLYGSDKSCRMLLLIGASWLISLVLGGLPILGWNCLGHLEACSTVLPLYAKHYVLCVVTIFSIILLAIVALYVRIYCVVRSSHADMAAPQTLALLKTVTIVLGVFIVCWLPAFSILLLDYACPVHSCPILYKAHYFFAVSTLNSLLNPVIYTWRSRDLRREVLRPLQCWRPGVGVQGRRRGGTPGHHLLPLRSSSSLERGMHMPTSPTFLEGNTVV
S1P2 antag: human S1P2 receptor antagonists, primary screen, cell-based; inhibition, % at 5 µM; actives 0.21% (n = 97,000); Sphingosine 1-phosphate receptor 2 (Homo sapiens), O95136; cell-based S1P2 antagonist assay, inhibition at 5 uM; in the data active = inhibition above about 45%;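 note: CRE beta-lactamase reporter cells expressing human S1P2 stimulated with S1P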
GALR2 ant conf: GALR2 antagonists, retest of hits, confirmation, cell-based. GALR2-expressing cells, antagonist mode, inhibition. shares compounds with GALR2 blocker. inhibition, % at 4 µM. actives 60% (n = 480). AID 866, 2007;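 note: cells stimulated with galanin at about its EC80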
BLA inhib ctr: inhibitors of NFAT-driven beta-lactamase reporter, confirmation, counter-screen for GALR2 antagonist project, CHO NFAT-bla cells, FRET readout; shares compounds with GALR2 blocker; thapsigargin-stimulated; inhibition, % at 4.2 µM; actives 36% (n = 480); AID 867, 2007;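 active = inhibition above the mean inhibition across tested compounds plus 3 SD, cut at about 27% in these data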
Each line names hits and unclear results; the compound was inactive in the other large screens (follow-up assays come after a bar, where shown). Cut-off read from the data, not from the text of the source, unless noted: active = inhibition above about 27%; inactive = the rest.

Cc1ccc(S(=O)(=O)NCc2ccncc2)cc1	GALR2 blocker 31 | GALR2 ant conf 39 | BLA inhib ctr inactive
COc1cccc(-n2cnc3scc(-c4cccs4)c3c2=O)c1	none
O=C(N/N=C/c1ccc(O)c(O)c1)c1ccc(CSc2cccc3cccnc23)cc1	none
CCOC(=O)C(=CNc1cccc(N)n1)C(=O)OCC	none
O=C1NC(=S)S/C1=C/c1ccc(N2CCOCC2)o1	none (no result: S1P2 ag, S1P2 antag)
C=CCn1cc(/C=N/Nc2nc3ccccc3[nH]2)c2ccccc21	GALR2 blocker 28.1 (no result: S1P2 ag, S1P2 antag) | GALR2 ant conf 29.0 | BLA inhib ctr inactive
CCN(CC)c1ccc(C(=O)N/N=C(\C)c2ccc(O)cc2)cc1	GALR2 blocker 30 (no result: S1P2 ag, S1P2 antag) | GALR2 ant conf inactive | BLA inhib ctr inactive
O=C1C=C(NCc2ccccc2)CCC1	none (no result: S1P2 ag, S1P2 antag)
Cn1cnc([N+](=O)[O-])c1S(=O)(=O)c1cccc(Cl)c1	GALR2 blocker 47 (no result: S1P2 ag, S1P2 antag) | GALR2 ant conf 43 | BLA inhib ctr inactive
CCc1nnc(NC(=O)C(C)C)s1	none
Cc1cc2c(c(=O)n1Cc1cccnc1)C(c1ccccc1)C(C#N)=C(N)O2 (centres undefined)	none
O=C(Nc1ccccc1)Nc1cc(Cl)cc(Cl)c1	none
CCN(CC)c1ncnc2c1[nH]c1ccccc12	none
CCCn1c(CC)nc([N+](=O)[O-])c1S(=O)(=O)c1ccccc1	none
COc1ccc(COc2ccsc2C(=O)Nc2ccc(Cl)cc2)cc1	GALR2 blocker 51.7 | GALR2 ant conf inactive | BLA inhib ctr inactive
COc1ccc2nc(/N=C/c3c(C)[nH]n(-c4ccc(C)cc4)c3=O)sc2c1	none (no result: S1P2 ag, S1P2 antag)
COc1ccccc1N=Nc1nc(-c2ccccc2)c(-c2ccccc2)[nH]1	none (no result: S1P2 ag, S1P2 antag)
Cc1cc(N/N=C/c2cccc(Cl)c2)nc(NCc2ccccc2)n1	none (no result: S1P2 ag, S1P2 antag)
COc1ccc(Cl)c(Cn2c(NCc3ccco3)nc3c2c(=O)n(C)c(=O)n3C)c1	none
O=C(O)CC/C(=N\NC(=O)c1ccccc1Br)c1ccccc1	none (no result: S1P2 ag, S1P2 antag)
CC(C)(C)c1ccc(OCCNC(=O)c2ncn[nH]2)cc1	GALR2 blocker 31 | GALR2 ant conf inactive | BLA inhib ctr inactive
Cc1ccsc1/C=N/Nc1nc2ccccc2[nH]1	GALR2 blocker 32.5 (no result: S1P2 ag, S1P2 antag) | GALR2 ant conf 38.4 | BLA inhib ctr inactive
CCOC(=O)C(=CNc1ccc(NC2=NCC(C)S2)cc1)C(=O)OCC (centres undefined)	GALR2 blocker 33 (no result: S1P2 ag, S1P2 antag) | GALR2 ant conf 45 | BLA inhib ctr 37
CC1CCCCC1NC(=O)COC(=O)c1c2c(nc3ccccc13)/C(=C/c1ccco1)CC2 (centres undefined)	GALR2 blocker 60 (no result: S1P2 ag, S1P2 antag) | GALR2 ant conf 37 | BLA inhib ctr 48
Cc1ccc(S(=O)(=O)NCC(=O)NCc2ccncc2)cc1	none
O=C(NCc1cccnc1)/C(=C\c1ccc(-c2ccc(Br)cc2)o1)S(=O)(=O)c1ccccc1	GALR2 blocker 36.9 (no result: S1P2 ag, S1P2 antag) | GALR2 ant conf 41.0 | BLA inhib ctr 27.4
NC(=O)c1ccc(NC(=O)COC(=O)c2c3c(nc4ccccc24)/C(=C\c2cccs2)CCC3)cc1	none (no result: S1P2 ag, S1P2 antag)
COc1ccccc1/C=C/C(=O)OCC(=O)c1c(N)n(C)c(=O)n(C)c1=O	none (no result: S1P2 ag, S1P2 antag)
Cc1ccccc1C(=NCCCN(C)C)c1ccccc1C	none (no result: S1P2 ag, S1P2 antag)
CCOc1ccc(S(=O)(=O)NCc2ccncc2)cc1	GALR2 blocker 34, S1P2 antag 64 | GALR2 ant conf 53 | BLA inhib ctr inactive
COc1cccc(/C=N/NC(=O)c2cc(-c3cccn3C)n[nH]2)c1O	GALR2 blocker 28 (no result: S1P2 ag, S1P2 antag) | GALR2 ant conf 27 | BLA inhib ctr inactive
CCOc1cc(Cl)c(NC(=O)CC)cc1OCC	none (no result: S1P2 ag, S1P2 antag)
CCOC(=O)COn1c(=O)c[n+]([O-])c2ccccc21	none
CCn1c(SCC(=O)c2ccc(OC)cc2)nnc1C1CC1	none
COc1cccc(-c2nc3sc4c(c3c(=O)[nH]2)CCCCC4)c1	none (no result: S1P2 ag, S1P2 antag)
COC(=O)c1ccc(C(=O)NC(=S)Nc2ccc3nc(SC)sc3c2)cc1	none (no result: S1P2 ag, S1P2 antag)
Cc1cc(C=O)c(C)n1-c1ccc(N2CCCC2)c([N+](=O)[O-])c1	none
Cn1c(NC(=O)c2ccc(F)c(F)c2)cc(=O)n(C)c1=O	GALR2 blocker 27.6 (no result: S1P2 ag, S1P2 antag) | GALR2 ant conf inactive | BLA inhib ctr inactive
COc1ccc(Cl)cc1NC(=O)C1CCCN(S(=O)(=O)c2cccc3nonc23)C1 (centres undefined)	GALR2 blocker 31.0 | GALR2 ant conf inactive | BLA inhib ctr inactive
CCCC(=O)Nc1nc(C)c(-c2csc(Nc3ccccc3OC)n2)s1	none
COc1ccc(CC(=O)Nc2cccc(S(=O)(=O)N3CCCCCC3)c2)cc1OC	GALR2 blocker 28 (no result: S1P2 ag, S1P2 antag) | GALR2 ant conf inactive | BLA inhib ctr inactive
COc1cccc(Cn2c(NCc3ccco3)nc3c2c(=O)n(C)c(=O)n3C)c1	GALR2 blocker 28 (no result: S1P2 ag, S1P2 antag) | GALR2 ant conf inactive | BLA inhib ctr inactive
Cc1ccc(-c2oc3ccccc3c(=O)c2O)cc1	none (no result: S1P2 ag, S1P2 antag)
O=C1/C(=C/c2ccc(N3CCOCC3)o2)SC(=Nc2ccccc2)N1CCc1c[nH]c2ccccc12	GALR2 blocker 27.5, S1P2 antag 67.5 | GALR2 ant conf 27.0 | BLA inhib ctr 43.2
O=c1c(O)c(-c2cccs2)oc2ccc(Cl)cc12	GALR2 blocker 33 | GALR2 ant conf 32 | BLA inhib ctr 42
CCc1nn2cc(C(=O)c3cc(Cl)ccc3O)cnc2c1-c1ccc(F)cc1	none (no result: S1P2 ag, S1P2 antag)
COc1ccc(-c2nnc(SCC(=O)NC3CCCc4ccccc43)n2N)cc1 (centres undefined)	none (no result: S1P2 ag, S1P2 antag)
Oc1ccccc1N=Nc1nc(-c2ccccc2)c(-c2ccccc2)[nH]1	GALR2 blocker 29 | GALR2 ant conf 34 | BLA inhib ctr inactive
C/C(=N\NS(=O)(=O)c1ccccc1)c1ccc2c(c1)OCCO2	none (no result: S1P2 ag, S1P2 antag)
COc1ccc(CCC(=O)Nc2cccc(S(=O)(=O)N(C)C)c2)cc1OC	none (no result: S1P2 ag, S1P2 antag)
NC(=O)CSCc1nc2ccccc2s1	GALR2 blocker 31 | GALR2 ant conf inactive | BLA inhib ctr inactive
COc1ccccc1Nc1nc(-c2c(C)[nH]c3ccccc23)cs1	GALR2 blocker 30 (no result: S1P2 ag, S1P2 antag) | GALR2 ant conf inactive | BLA inhib ctr inactive
O=C1N/C(=C/c2ccc(N3CCOCC3)o2)C(=O)N1c1ccccc1	GALR2 blocker 55 (no result: S1P2 ag, S1P2 antag) | GALR2 ant conf inactive | BLA inhib ctr inactive
CCOc1ccc(C(=O)c2cc([N+](=O)[O-])ccc2N2CCOCC2)cc1	GALR2 blocker 51 (no result: S1P2 ag, S1P2 antag) | GALR2 ant conf 30 | BLA inhib ctr 68
O=C(Nc1cccc(S(=O)(=O)N2CCCC2)c1)c1ccc2c(=O)n3c(nc2c1)CCCCC3	GALR2 blocker 34 (no result: S1P2 ag, S1P2 antag) | GALR2 ant conf inactive | BLA inhib ctr inactive
COc1cccc(COc2cc3ccccc3nc2C)c1	GALR2 blocker 39.8, S1P2 antag 57.3 | GALR2 ant conf 36.7 | BLA inhib ctr inactive
CCOC(=O)CSc1nc(C)cc(=O)[nH]1	GALR2 blocker 32.1 | GALR2 ant conf inactive | BLA inhib ctr inactive

Assay outcomes (PubChem)
